Bioassay records from PubChem BioAssay.
U2OS ROS induce = inducers of reactive oxygen species in cancer cells; ROS induction (% of piperlongumine), % at 10 µM; actives 2% (n = 46,000); U2OS ROS induction, H2DCF-DA fluorescence; in the data active means ROS induction above about 79%, passing the limit was not always enough;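 further: 0% = DMSO vehicle median and 100% = reference compound median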
* marks the source's active call; other numbers are inactive results. The sample as a whole holds a higher share of hits than the screen did.

SMILES	U2OS ROS induce
Cc1cc(C)c(-n2c(SCC(=O)c3ccc(C#N)cc3)n[nH]c2=O)c(C)c1	-9
Cc1n[nH]c(=O)c2nc(-c3ccccc3)sc12	-14
COc1ccc(C2CC(c3ccc(C)cc3)=NN2S(=O)(=O)c2ccc(C)cc2)cc1 (stereo not given)	18
C[C@H]1CN([C@@H](C)CO)C(=O)Cc2cc(NS(=O)(=O)c3cn(C)cn3)ccc2O[C@@H]1CN(C)Cc1ccncc1	79*
Cc1cccc(C)c1NC(=O)COc1ccc2cc(-c3ccccc3)c(=O)oc2c1	-12
CCN(CC)C(=O)Cn1cc(S(=O)(=O)CC(=O)N2CCCCC2)c2ccccc21	-7
O=C1c2ccccc2C(=O)c2c1oc(-c1ccccc1)c2C(=O)c1ccccc1	1
O=C(N1CCCCC1)[C@]1(CCS(=O)(=O)c2ccccc2)N=C(c2ccc(OCCCO)cc2)O[C@@H]1c1ccccc1	88*
Cc1ccc(Cc2cc(C)n[nH]c2=O)cc1	9
Cc1ccc(CN2C(=O)CCC2C(=O)NC(C)C)cc1 (stereo not given)	-7
CCn1cc(C(=O)O)c(=O)c2cc(S(=O)(=O)N(C)C3CCCCC3)ccc21	-10
C[C@@H]1CN([C@@H](C)CO)C(=O)c2cccc(NC(=O)CCCCCC(=O)Nc3ccccc3N)c2O[C@H]1CN(C)Cc1ccc2c(c1)OCO2	105*
CCOc1ccc(S(=O)(=O)N(CC(=O)N2CCC(C)CC2)c2ccccc2)cc1	-5
Cc1ccc(CNC(=O)C2CCN(S(C)(=O)=O)CC2)cc1	-10
COc1cccc(Nc2nc(C3(C)CC4(CC(C)OC4=O)C(=O)O3)cs2)c1 (stereo not given)	92*
O=C(Nc1csc(-c2cccs2)n1)Nc1ccc(F)cc1F	-7
Cc1nn(-c2ccccc2)nc1CNS(=O)(=O)c1c(C)noc1C	-7
COC(=O)c1ccc(Oc2nc(Nc3ccccc3F)nc(N3CCCCC3C)n2)cc1 (stereo not given)	10
NC(=O)CSc1oc(-c2ccccc2)nc1S(=O)(=O)c1ccccc1	0
O=C(Nc1cccc(-c2nc3cccnc3s2)c1)C1CC1	69
c1ccc(-c2ccc3c(n2)CCc2ccccc2-3)cc1	107*
C[C@@H]1CN([C@@H](C)CO)C(=O)c2cc(NC(=O)Cc3cn(C)c4ccccc34)ccc2O[C@@H]1CN(C)Cc1ccccc1	13
COC(=O)C1=C(C)NC2=C(C(=O)CC(c3ccccc3)C2)C1c1ccccc1OC(C)C (stereo not given)	46
COc1ccc(/C=C2\SC(=S)N(CCCC(=O)O)C2=O)cc1OC	138*
CC(=O)Nc1ccccc1NC(=O)COc1ccc([N+](=O)[O-])cc1	-10
SMILES	U2OS ROS induce
COc1ccc(CN(C)C[C@@H]2Oc3c(NC(=O)Nc4ccc(OC)cc4)cccc3C(=O)N([C@H](C)CO)C[C@H]2C)cc1	12
c1ccc(Cn2c3c(c4ccccc42)CCOc2ccccc2-3)cc1	-9
COCCOC(=O)N1C(=O)[C@@]2(c3cc(C#CC4(O)CCCCCC4)ccc31)[C@H](C(=O)NC[C@H](O)c1ccccc1)[C@H]1C(=O)O[C@H](c3ccccc3)[C@H](c3ccccc3)N1[C@@H]2c1ccccc1OCCO	141*
O=C(NCCc1ccccc1)c1ccc2nc(-c3cccs3)c(-c3cccs3)nc2c1	50
C[C@@H]1CCCCO[C@H](CN(C)C(=O)c2ccccc2)[C@@H](C)CN([C@H](C)CO)C(=O)c2cc(NS(=O)(=O)c3ccccc3)ccc2O1	-4
COC(=O)C(C)Sc1nnc2c3ccccc3n(Cc3ccccc3)c2n1 (stereo not given)	146*
COc1cc(-c2nnc(SCC(=O)c3cccc([N+](=O)[O-])c3)n2-c2ccccc2)cc(OC)c1OC	95*
Cc1ccccc1CN1C(=O)C(O)(CC(=O)c2ccc3c(c2)CCCC3)c2ccccc21 (stereo not given)	-9
CC(C)(C)n1ncc2c(=O)n(Cc3cccc4ccccc34)cnc21	9
C[C@H](CO)N1C[C@H](C)[C@@H](CN(C)Cc2ccc3c(c2)OCO3)Oc2c(NC(=O)CCCCCC(=O)Nc3ccccc3N)cccc2C1=O	39
Cc1cc(C(=O)Nc2cccc3c2O[C@H](CN(C)Cc2ccc(-c4ccccc4)cc2)[C@H](C)CN([C@H](C)CO)C3=O)n(C)n1	16
O=C(O)c1ccccc1C(=O)NCC1COc2ccccc2O1 (stereo not given)	-7
CCC1CCc2nc3sc(C(=O)Nc4cc(Cl)ccc4OC)c(N)c3cc2C1 (stereo not given)	24
Cc1ccc(S[C@]2(C(=O)NCC(F)(F)F)CC(=O)N(C3CCCCC3)[C@@H]2c2ccc(CO)cc2I)cc1	19
C[C@@H]1CN([C@H](C)CO)C(=O)Cc2cc(NC(=O)Cc3cn(C)c4ccccc34)ccc2O[C@@H]1CN(C)Cc1ccc(C(=O)Nc2ccccc2N)cc1	86*
CC1=C(CO)C(=O)OC([C@@H](C)C2CC[C@H]3C4C[C@H]5O[C@]56[C@@H](O)C=CC(=O)[C@]6(C)C4CC[C@]23C)C1 (stereo not given in full)	138*
Cc1ccc(-c2nn(CCC(=O)O)cc2/C=C2\SC(N)=NC2=O)cc1	1
O=C(CCCN1C(=O)/C(=C\c2cccs2)SC1=S)Nc1ccc(O)cc1	3
COc1ccc(/C=C2\CCc3ccccc3C2=O)cc1CN1CCOCC1	9
CCCc1nc(N)c(C#N)c(-c2ccccc2)c1CC	13
CCCCN(C)c1ccc(C(=O)OC)cc1NC(=S)Nc1cccc(C)c1	2
CNCCC=C1c2ccccc2CCc2ccccc21	-10
O=C(NCc1ccccn1)c1ccc(NC(=O)c2ccco2)cc1	-6
O=C(CSc1nc(-c2ccccc2)cc(=O)[nH]1)Nc1ccccc1	-9
COc1cccc(C2CC(c3cccs3)=NN2C(=O)CSc2nncn2C)c1OC (stereo not given)	0
SMILES	U2OS ROS induce
N#CC1=C(N)C(C#N)(C#N)C2(C(=O)N(Cc3ccccc3)c3ccccc32)C2CCCC=C12 (stereo not given)	127*
CC(NC(=S)NC(=O)c1cccs1)C12CC3CC(CC(C3)C1)C2 (stereo not given)	50
CCc1cccc(NC(=O)O[C@H]2[C@H](OC(=O)Nc3ccccc3)[C@@H](OC(=O)Nc3ccccc3)[C@@H](OC)O[C@@H]2CO)c1	55
CC(C)(C)C(=O)CSc1nnc(-c2cc(OCC(F)(F)F)ccc2OCC(F)(F)F)o1	-6
CCOC(=O)c1cnc2ccccc2c1NCCc1ccccc1	113*
O=C(CSC1=Nc2ccccc2C2=NC(Cc3ccccc3)C(=O)N12)c1ccc(F)cc1 (stereo not given)	1
CCC(C(=O)N1CCN(c2cc(C)ccc2C)CC1)n1sc2ccccc2c1=O (stereo not given)	-6
CC1=C(C(=O)OCc2ccccc2)C(c2cccc(O)c2)C2=C(CC(c3ccccc3)CC2=O)N1 (stereo not given)	183*
COc1ccc(C(O)(CCc2ccccc2)C(CN2CCCCC2)c2ccccc2)cc1 (stereo not given)	18
CCCCn1c2ccccc2c2nnc(SCC(=O)c3ccccc3)nc21	-6
